From the supplement of paper PMC10849652
Of roughly 8,800 targets only a part is listed; those with a hit were picked by preference. About 0.5% of all pairs of compound and target were hits.

Tests used:
Assay in all cases: log2 fold change, soluble protein after heating vs DMSO (PISA); higher = thermal stabilisation; K562 lysate, 10 uM; active = over 0.2 and 3.5 SD of the protein, either way, in both replicates (recomputed)
[1] = compound: C#Cc1cccc(Nc2ncnc3cc(OCCOC)c(OCCOC)cc23)c1 [erlotinib]
Procedure, shortened: (§1)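 Quantification was by TMTpro 16plex LC-MS/MS with equalised channel sums, applied to the supernatant after 21,000xg for 90 min. Samples were crude K562 extract at 1 mg/mL protein in PBS pH 7.4 with 1 mM MgCl2, treated with 10 μM compound for 30 min, heated for 3 min across 48°C-58°C, pooled and brought to 0.5% NP-40 at 4°C. Values are log-two fold changes in thermal stability relative to solvent controls, from duplicates.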

[2] = compound: C/C(=N\NC(=O)C1=CC(=CC=C1)S(=O)(=O)N2CCOCC2)/C3=C(C=CC(=C3)Cl)O
Procedure, shortened: as §1

[3] = compound: C1=CC(=CC=C1C2=NC3=C(N2)C=C(C=C3)C(=O)N)OC4=CC=C(C=C4)Cl
Procedure, shortened: as §1

[4] = compound: C1=CC2=C(C=CC(=C2)/C=C\3/C(=O)NC(=NCC4=CC=CS4)S3)N=C1
Procedure, shortened: as §1

[5] = compound: C1=CC=C(C=C1)C2=NC(=C(N2)C3=CC=NC=C3)C4=CC(=C(C=C4)Cl)O
Procedure, shortened: as §1

[6] = compound: C1=CC=C2C(=C1)C3=NNC4=CC=CC(=C43)C2=O
Procedure, shortened: as §1

[7] = compound: C1CCN(C1)C(=O)NC2=CC=CC(=C2)NC3=NC=C(C(=N3)NCCC4=CN=CN4)Br
Procedure, shortened: as §1

[8] = compound: C1CN(CCC1(CC2=CC=C(C=C2)Cl)N)C3=NC=NC4=C3C=CN4
Procedure, shortened: as §1

[9] = compound: C1COCCN1CCN2C3=CC=CC=C3N=C2NC(=O)C4=CC(=CC=C4)[N+](=O)[O-] [IRAK-1-4 Inhibitor I]
Procedure, shortened: as §1

[10] = compound: C1=CC2=NC=CN=C2C=C1/C=C/3\C(=O)NC(=O)S3
Procedure, shortened: as §1

Measured: log2 fold change

SATB2 (UniProt Q9UPW6)
Sequence of UniProt Q9UPW6 (Q9UPW6 whole entry, looked up): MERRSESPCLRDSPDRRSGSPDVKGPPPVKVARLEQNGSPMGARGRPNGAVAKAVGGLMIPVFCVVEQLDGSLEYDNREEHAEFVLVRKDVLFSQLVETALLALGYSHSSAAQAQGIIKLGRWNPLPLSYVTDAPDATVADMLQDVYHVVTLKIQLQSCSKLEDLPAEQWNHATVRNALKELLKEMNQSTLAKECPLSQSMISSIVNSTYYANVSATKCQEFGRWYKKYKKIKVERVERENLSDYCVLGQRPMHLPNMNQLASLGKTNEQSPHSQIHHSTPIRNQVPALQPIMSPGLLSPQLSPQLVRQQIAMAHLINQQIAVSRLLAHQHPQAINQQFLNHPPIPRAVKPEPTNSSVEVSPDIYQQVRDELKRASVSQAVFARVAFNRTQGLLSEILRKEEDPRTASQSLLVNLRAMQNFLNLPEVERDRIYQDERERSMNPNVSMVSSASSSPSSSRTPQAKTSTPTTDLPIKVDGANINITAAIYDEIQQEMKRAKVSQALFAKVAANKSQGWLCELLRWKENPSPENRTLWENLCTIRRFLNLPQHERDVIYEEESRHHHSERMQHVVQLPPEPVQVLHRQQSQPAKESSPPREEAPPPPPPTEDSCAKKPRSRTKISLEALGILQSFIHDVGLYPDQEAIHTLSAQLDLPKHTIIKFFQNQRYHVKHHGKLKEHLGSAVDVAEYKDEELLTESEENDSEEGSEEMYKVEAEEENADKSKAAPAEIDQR
inactive: [1] -0.019 | [2] -0.044 | [3] 0.022 | [4] -0.01 | [5] -0.006 | [6] 0.031 | [7] -0.033 | [8] 0.009 | [9] 0.027

RALGAPB isoform 3 (UniProt Q86X10)
Sequence of UniProt Q86X10 (Q86X10 whole entry, looked up): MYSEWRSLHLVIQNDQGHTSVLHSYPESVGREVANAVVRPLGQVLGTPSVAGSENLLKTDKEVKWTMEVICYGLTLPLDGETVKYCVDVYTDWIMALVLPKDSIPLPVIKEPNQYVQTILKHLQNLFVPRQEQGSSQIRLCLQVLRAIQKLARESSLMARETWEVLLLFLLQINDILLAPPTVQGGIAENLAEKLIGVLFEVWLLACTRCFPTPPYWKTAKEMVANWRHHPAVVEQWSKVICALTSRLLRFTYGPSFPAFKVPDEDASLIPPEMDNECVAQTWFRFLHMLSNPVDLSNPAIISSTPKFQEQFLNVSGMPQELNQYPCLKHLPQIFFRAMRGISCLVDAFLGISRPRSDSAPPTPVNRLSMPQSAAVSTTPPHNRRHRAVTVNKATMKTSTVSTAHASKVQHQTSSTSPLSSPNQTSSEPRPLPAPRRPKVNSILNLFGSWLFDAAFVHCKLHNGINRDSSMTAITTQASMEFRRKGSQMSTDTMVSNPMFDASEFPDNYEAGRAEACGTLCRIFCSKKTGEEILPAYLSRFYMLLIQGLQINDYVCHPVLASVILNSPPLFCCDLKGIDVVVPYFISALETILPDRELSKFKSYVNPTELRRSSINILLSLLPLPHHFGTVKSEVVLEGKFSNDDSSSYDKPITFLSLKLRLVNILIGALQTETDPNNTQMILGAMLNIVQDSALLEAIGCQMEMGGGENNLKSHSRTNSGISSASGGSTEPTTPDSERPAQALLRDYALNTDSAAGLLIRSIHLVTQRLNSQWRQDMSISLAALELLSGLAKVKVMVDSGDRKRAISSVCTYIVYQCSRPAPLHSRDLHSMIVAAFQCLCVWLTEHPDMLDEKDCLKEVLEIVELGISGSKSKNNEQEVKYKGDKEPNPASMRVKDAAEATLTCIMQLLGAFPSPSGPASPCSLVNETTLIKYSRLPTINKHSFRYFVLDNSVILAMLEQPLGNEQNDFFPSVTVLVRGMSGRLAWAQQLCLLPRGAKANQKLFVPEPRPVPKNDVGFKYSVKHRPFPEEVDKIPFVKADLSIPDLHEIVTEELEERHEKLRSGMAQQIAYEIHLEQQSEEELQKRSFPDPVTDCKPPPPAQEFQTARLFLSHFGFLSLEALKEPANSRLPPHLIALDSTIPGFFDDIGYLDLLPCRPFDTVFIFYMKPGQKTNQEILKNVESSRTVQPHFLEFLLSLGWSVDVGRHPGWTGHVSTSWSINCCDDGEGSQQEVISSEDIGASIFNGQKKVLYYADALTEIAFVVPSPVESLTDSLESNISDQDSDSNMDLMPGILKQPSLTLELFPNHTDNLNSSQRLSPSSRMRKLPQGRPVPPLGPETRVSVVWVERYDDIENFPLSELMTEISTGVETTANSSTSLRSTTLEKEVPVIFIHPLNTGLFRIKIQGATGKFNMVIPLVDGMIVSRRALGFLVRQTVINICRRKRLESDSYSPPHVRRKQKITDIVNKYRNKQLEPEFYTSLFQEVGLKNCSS
inactive: [10] -0.146 | [7] -0.119 | [8] 0

RDH11 (UniProt Q8TC12)
Sequence of UniProt Q8TC12 (Q8TC12 whole entry, looked up): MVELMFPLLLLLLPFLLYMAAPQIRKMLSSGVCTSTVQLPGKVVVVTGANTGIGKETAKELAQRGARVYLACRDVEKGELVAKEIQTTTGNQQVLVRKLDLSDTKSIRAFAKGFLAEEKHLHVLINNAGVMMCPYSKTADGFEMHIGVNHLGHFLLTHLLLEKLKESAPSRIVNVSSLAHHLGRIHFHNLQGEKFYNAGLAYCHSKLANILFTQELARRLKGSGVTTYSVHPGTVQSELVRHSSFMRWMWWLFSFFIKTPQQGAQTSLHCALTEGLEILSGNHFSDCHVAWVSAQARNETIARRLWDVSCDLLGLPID
inactive: [1] 0.018 | [2] 0.087 | [3] -0.02 | [4] 0.015 | [5] 0.006 | [6] -0.065 | [7] -0.037 | [8] 0.063 | [9] 0.012

ROBO2 isoform 3 (UniProt Q9HCK4)
Sequence of UniProt Q9HCK4 (Q9HCK4 whole entry, looked up): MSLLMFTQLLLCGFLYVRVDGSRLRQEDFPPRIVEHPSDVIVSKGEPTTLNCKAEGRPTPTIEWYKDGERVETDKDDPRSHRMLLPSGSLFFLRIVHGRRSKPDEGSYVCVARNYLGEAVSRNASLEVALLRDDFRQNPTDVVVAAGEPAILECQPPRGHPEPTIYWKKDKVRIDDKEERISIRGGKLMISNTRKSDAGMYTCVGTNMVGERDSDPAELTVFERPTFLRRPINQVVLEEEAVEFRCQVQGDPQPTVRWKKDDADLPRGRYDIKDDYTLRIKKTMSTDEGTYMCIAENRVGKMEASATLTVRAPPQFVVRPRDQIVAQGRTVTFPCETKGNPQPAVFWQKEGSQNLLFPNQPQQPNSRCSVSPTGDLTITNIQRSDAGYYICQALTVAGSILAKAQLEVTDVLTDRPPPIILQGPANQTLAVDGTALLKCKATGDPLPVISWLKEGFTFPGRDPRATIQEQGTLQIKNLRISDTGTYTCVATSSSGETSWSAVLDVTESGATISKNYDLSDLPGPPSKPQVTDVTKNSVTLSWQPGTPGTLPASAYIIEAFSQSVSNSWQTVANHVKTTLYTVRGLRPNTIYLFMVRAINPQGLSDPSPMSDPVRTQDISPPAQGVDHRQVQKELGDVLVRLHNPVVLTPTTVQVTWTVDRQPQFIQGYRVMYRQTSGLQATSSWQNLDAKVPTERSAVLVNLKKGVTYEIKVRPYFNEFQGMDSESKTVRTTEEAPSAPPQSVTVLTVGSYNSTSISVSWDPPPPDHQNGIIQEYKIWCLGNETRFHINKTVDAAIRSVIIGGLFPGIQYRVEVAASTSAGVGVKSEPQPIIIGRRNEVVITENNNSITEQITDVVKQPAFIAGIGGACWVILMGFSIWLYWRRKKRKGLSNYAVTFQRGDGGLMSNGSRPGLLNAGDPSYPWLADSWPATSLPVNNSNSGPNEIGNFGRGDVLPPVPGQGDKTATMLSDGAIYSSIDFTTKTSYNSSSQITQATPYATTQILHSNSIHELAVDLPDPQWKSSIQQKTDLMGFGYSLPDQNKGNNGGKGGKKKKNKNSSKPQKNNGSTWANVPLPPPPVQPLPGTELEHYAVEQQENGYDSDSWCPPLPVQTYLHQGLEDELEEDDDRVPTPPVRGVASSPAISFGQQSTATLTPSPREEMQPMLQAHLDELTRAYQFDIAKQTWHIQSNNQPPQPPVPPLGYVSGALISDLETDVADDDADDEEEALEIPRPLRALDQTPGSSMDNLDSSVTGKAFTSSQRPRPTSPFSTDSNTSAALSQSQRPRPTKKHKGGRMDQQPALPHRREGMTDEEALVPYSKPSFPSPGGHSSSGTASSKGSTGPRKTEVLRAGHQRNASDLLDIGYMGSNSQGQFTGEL
inactive: [1] 0.042 | [3] -0.013 | [5] 0.008 | [9] -0.062

RNF24 isoform 2 (UniProt Q9Y225)
Sequence of UniProt Q9Y225 (Q9Y225 whole entry, looked up): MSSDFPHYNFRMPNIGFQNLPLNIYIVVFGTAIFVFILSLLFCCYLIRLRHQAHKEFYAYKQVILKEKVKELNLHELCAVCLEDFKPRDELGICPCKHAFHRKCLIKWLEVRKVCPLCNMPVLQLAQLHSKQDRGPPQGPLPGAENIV
inactive: [1] -0.146 | [3] -0.053 | [10] 0.083

RXRB isoform 3 (UniProt P28702)
Sequence of UniProt P28702 (P28702 whole entry, looked up): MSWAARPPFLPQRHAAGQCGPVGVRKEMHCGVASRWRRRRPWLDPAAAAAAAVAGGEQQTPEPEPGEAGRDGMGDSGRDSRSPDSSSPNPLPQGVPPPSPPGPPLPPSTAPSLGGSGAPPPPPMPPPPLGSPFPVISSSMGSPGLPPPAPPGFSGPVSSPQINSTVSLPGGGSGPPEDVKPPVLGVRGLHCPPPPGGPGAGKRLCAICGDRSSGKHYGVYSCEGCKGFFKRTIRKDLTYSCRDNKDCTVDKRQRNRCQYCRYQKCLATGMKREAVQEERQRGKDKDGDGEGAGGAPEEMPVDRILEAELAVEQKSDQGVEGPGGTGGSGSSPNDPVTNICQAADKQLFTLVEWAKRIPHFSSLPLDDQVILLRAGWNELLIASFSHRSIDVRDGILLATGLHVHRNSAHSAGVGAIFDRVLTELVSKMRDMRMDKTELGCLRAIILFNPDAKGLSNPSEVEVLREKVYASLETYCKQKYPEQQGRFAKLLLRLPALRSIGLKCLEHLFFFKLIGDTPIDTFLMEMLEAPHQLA
inactive: [1] -0.025 | [2] 0.006 | [3] -0.038 | [4] -0.014 | [10] 0.051 | [6] -0.039 | [7] 0.011 | [8] -0.015

RHOU (UniProt Q7L0Q8)
Sequence of UniProt Q7L0Q8 (Q7L0Q8 whole entry, looked up): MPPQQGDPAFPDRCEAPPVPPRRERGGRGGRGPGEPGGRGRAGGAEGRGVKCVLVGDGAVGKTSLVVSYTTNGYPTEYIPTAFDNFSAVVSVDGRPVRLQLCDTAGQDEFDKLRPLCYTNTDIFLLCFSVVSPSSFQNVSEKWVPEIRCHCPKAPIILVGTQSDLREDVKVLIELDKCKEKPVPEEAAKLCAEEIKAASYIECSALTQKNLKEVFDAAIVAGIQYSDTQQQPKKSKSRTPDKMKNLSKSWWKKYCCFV
inactive: [1] -0.052 | [2] 0.07 | [3] -0.096 | [4] -0.054 | [5] 0.002 | [6] 0.061 | [7] -0.006 | [8] 0.03 | [9] -0.089
